# Assay results: the supplement of paper PMC6555819
# Assays:
# Test in all cases: PBM binding z-score (relative to random genomic background probes); higher = stronger binding; sequences stand for … in GC…GCGATTGACAGCGTAGAATGAAGG
# [1] = tested on: FXR:RXRa (NR concentration 270 nM, RXRa partner concentration 90 nM)
# How it was run: (§1)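 Binding buffer was PBS pH 7.4 with 2% milk, 0.02% Triton X-100, 1 mM DTT, 0.2 mg/mL BSA and 0.4 mg/ml salmon testes DNA. In it, ligand-free nuclear receptor dimers were incubated 1 h on custom Agilent 4×180K protein-binding microarrays carrying double-stranded probes. Antibodies against each partner (one per run) detected binding, and z-scores were calculated against random background probes after regression normalization of scanned fluorescence.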
# [2] = tested on: LXRa:RXRa (NR concentration 270 nM, RXRa partner concentration 90 nM)
# How it was run: as §1
# [3] = tested on: LXRa homodimer (NR concentration 270 nM)
# How it was run: as §1
# [4] = tested on: LXRb:RXRa (NR concentration 270 nM, RXRa partner concentration 90 nM)
# How it was run: as §1
# [5] = tested on: LXRb homodimer (NR concentration 270 nM)
# How it was run: as §1
# [6] = tested on: PPARa:RXRa (NR concentration 270 nM, RXRa partner concentration 90 nM)
# How it was run: as §1
# [7] = tested on: PPARg:RXRa 270nM:90nM, anti-RXR (NR concentration 270 nM, RXRa partner concentration 90 nM)
# How it was run: as §1
# [8] = tested on: PPARg:RXRa 30nM:10nM, anti-RXR (NR concentration 30 nM, RXRa partner concentration 10 nM)
# How it was run: as §1
# [9] = tested on: PPARg:RXRa 90nM:30nM, anti-RXR (NR concentration 90 nM, RXRa partner concentration 30 nM)
# How it was run: as §1
# [10] = tested on: PPARg:RXRa DBDmut IVT, anti-RXR (DBD mutation: RXRa K156A/R161A, NR concentration 270 nM, RXRa partner concentration 90 nM)
# How it was run: as §1
# [11] = tested on: PPARg:RXRa IVT, anti-PPARg (NR concentration 270 nM, RXRa partner concentration 90 nM)
# How it was run: as §1
# [12] = tested on: PPARg DBDmut:RXRa IVT, anti-PPARg (DBD mutation: PPARg1 K132A/R137A, NR concentration 270 nM, RXRa partner concentration 90 nM)
# How it was run: as §1
# [13] = tested on: PPARg DBDmut IVT, anti-PPARg (DBD mutation: PPARg1 K132A/R137A, NR concentration 270 nM)
# How it was run: as §1
# [14] = tested on: PPARg homodimer (NR concentration 180 nM)
# How it was run: as §1
# [15] = tested on: PXR:RXRa (NR concentration 270 nM, RXRa partner concentration 90 nM)
# How it was run: as §1
# [16] = tested on: PXR homodimer (NR concentration 270 nM)
# How it was run: as §1
# [17] = tested on: RARa:RXR (NR concentration 270 nM, RXRa partner concentration 90 nM)
# How it was run: as §1
# [18] = tested on: RARa homodimer (NR concentration 270 nM)
# How it was run: as §1
# [19] = tested on: RARb:RXRa (NR concentration 270 nM, RXRa partner concentration 90 nM)
# How it was run: as §1
Sequence,PBM binding z-score [1],PBM binding z-score [2],PBM binding z-score [3],PBM binding z-score [4],PBM binding z-score [5],PBM binding z-score [6],PBM binding z-score [7],PBM binding z-score [8],PBM binding z-score [9],PBM binding z-score [10],PBM binding z-score [11],PBM binding z-score [12],PBM binding z-score [13],PBM binding z-score [14],PBM binding z-score [15],PBM binding z-score [16],PBM binding z-score [17],PBM binding z-score [18],PBM binding z-score [19]
ATACGTAGGTTATCGGGTCATTCAGTTTGCGCAT,3.01,3.2,1.41,2.88,1.18,3.58,3.39,0.883,2.46,3.06,3.95,1.74,0.954,2.79,3.74,8.01,3.84,0.759,2.59
CCCACTGGGGCAAAGGTTACCATACTCAGTACGA,1.6,1.6,-0.143,2,-0.809,5.98,9.71,9.33,11.5,5.25,7.1,0.141,-0.557,1.73,2.41,-0.111,3.81,0.0182,2.37
ATATGTAGGTCATCGGGTCATTCAGTTTGCGCAT,6.61,5.82,4.84,4.74,1.76,6.46,8.12,6.72,8.81,8.44,8.83,6.46,6.66,5.23,5.5,8.57,6.32,2.05,4.65
CGTCCAAGGTCAGCAGGTGAGTGAAAGCGACGTG,5.14,3.02,-0.383,2.08,-0.689,4.13,3.7,0.511,2.24,2.8,3,-0.33,-0.746,3.15,2.41,0.206,3.32,0.593,4.87
TAGCCTAGGTCATGGGCCTGTATACCACGCGAAC,4.51,3.39,0.196,2.64,-0.604,4.12,3.29,0.751,2.07,1.69,3.19,0.382,-0.135,1.45,1.82,-0.611,3.17,0.359,3.97
TATACTGGGTCAAAGGCCAGAGTACGAATGTCGA,4.05,3.73,1.34,2.81,1.32,5.52,8.98,8.63,10.2,6.17,7.37,3.19,3.85,5.01,2.33,0.331,3.3,0.721,3.59
CCTTACGGTTCACTGACAGGTTATAGCATTTGGA,1.66,2.43,1.04,1.89,0.471,2.33,1.08,0.683,0.771,0.62,0.00685,0.829,0.643,1.64,2.14,0.911,2.41,1.71,1.16
CCTAGTTGGTCAGGAGGTCCCACACCGGATATGA,0.0406,-0.213,0.429,-0.248,0.251,-0.0736,0.194,-0.0977,-0.144,0.207,0.483,-0.124,-0.0969,1.06,-0.0476,0.63,-0.0305,0.95,0.64
CAAAGTAGGTCAAGGTCAAAGTCGGTTTGTGCCA,6.64,5.74,4.44,4.67,1.7,6.22,8.02,7.19,8.49,8.64,9.04,5.79,3.56,4.77,5.48,2.55,5.94,2.15,5.07
AAAATGAGGTTAAGATCAGGGAAACAGAATACAT,2.83,2.62,0.171,2.1,0.347,4.04,2.67,1.16,2.41,3.27,3.78,1.96,0.972,1.85,1.26,0.646,2.48,0.889,2.04
AGTCAAAGTTCATCTGGGTAACGTAAGATATGCT,6.32,6.01,5.7,4.05,1.69,4.98,6.09,3.73,5.62,1.05,3.77,0.881,0.701,2.39,5.16,5.32,3.69,1.4,4.81
CCTACTGGGCCAAGGTCATAGATCAGTCAAAGCA,2.72,2.93,0.673,2.72,-0.469,4.19,4.41,2.23,3.84,3.5,4.88,0.145,-0.588,2.21,3.28,0.536,4.12,0.339,3.23
CCTCCAAGGTCATAGGAGGTCAGTGAAGACAGAT,7.3,7.45,4.84,6.24,0.899,5.85,5.88,2.47,4.29,2.72,4.01,1.58,0.448,4.5,6.72,4.74,5.96,2.34,5.09
CAAACTAGGTCAAGGGGTCAAAGTCCGCTTCCCG,7.14,6.22,3.83,6.08,1.17,6.9,8.96,8.47,9.27,8.13,8.72,0.711,1.52,6.55,6.31,1.78,7.88,1.67,5.46
CTAACTAGGTCACAGAGGTCAAAGTCCGTGCGTA,7.38,6.55,7.37,6.19,2.21,6.62,8.54,7.16,9.04,8.94,9.17,7.21,5.22,4.09,6.74,12.1,7.31,3.9,5.32
ATCGAAAGGTCGAAGGTGAGTACACCCACCCGAA,4.49,3.49,0.413,2.92,0.705,4.68,4.86,2.04,3.87,0.019,2.74,1.5,0.329,1.98,3.49,0.469,4.08,1.18,3.9
CTAACTAGGTCAAGGTCAAAGTCGGTTTGTGCCA,6.55,5.3,4.54,4.54,1.41,6.04,7.82,7.09,8.36,8.82,8.88,2.1,2.34,2.99,5.04,1.89,4.65,0.786,5
GCTTACGGGTCAAAGGTTATGGCATGAATAGAAT,6.72,5.85,0.622,5.65,0.792,6.79,9.38,9.74,10.5,5.17,5.79,1.49,1.1,3.11,6.13,0.477,8.41,1.41,4.56
CCGACTGGGGCAAAGGTTACGATACTCAGTACGA,1.82,1.6,-0.076,2,-1.04,5.62,9.56,9.53,11.7,4.56,6.38,0.809,0.584,4,2.51,-0.536,4.39,-0.413,2.57
ATCTCTAGGTCAAAGTTCAGTGAATCCCGAGGAT,5.79,6.34,6.95,4.67,3.69,6.3,9.63,10.4,10.7,6.47,6.91,3.49,3.22,3.06,5.29,2.76,6.71,1.52,4.58
TCTAGTTGGTCACGGAGGTCACACGCGACGGGTA,3.47,3.74,2.9,3.14,0.904,3.95,4.08,3.3,3.9,2.46,4.38,1.06,1.9,3.12,4.55,1.5,4.54,1.78,3.87
CAAACTAGGTCACGAAAGGTCAAAGTTGAATGAC,7.31,8.11,8.31,7.43,2.68,6.6,8.55,7.45,8.74,8.71,9.01,2.54,2,4.96,6.9,3.33,7.79,4.38,5.45
ATCTCTAGGTGAAAGTTCAGTGAATCCCGAGGAT,1.41,1.98,1.24,1.43,0.429,5.61,9.55,9.07,11.4,5.35,6.32,1.5,0.994,1.52,2.87,1.57,2.87,0.586,3
CGGACTGGGGCAAAGGTTACCATACTCAGTACGA,1.68,1.67,-0.108,2.34,-0.125,6.02,9.26,9.67,11.7,6.11,6.8,0.377,0.924,1.68,2.76,-0.252,3.88,0.372,2.42
TGAATGAGGTGAAAGATCAGGGAACGTGGCGTCG,1.19,1.1,-0.421,0.428,0.209,4.52,6.92,6.44,7.54,3.85,5,2.22,0.574,0.746,0.587,-0.0848,1.8,-0.562,1.48
ACTAGTAGGCCAAGGGTCACTCAAGATTAGTCCG,2.69,2.91,0.417,2.98,0.0422,5.64,9.26,10.9,10.4,5.4,6.33,0.82,1.01,2.17,3.24,-0.0548,4.2,0.166,3.61
CAAACTAGGTCAAAGGTCAACGTCGAGCCAACCA,8.3,7.18,5.23,7.01,2.37,7.5,11.3,13.9,14.4,8.88,9.1,3.12,5.08,10.7,7.11,1.82,9.16,5.04,5.88
GATACAGGGTGAGCTAGAGGCCAGAGTATGGAAA,-0.454,-0.464,-0.638,-0.678,-1.4,0.23,-0.0418,-0.29,-0.422,0.274,0.614,-0.0983,-0.828,-0.261,-0.31,-0.845,0.0105,-0.483,0.744
CAAACTAGGTCAAGGTCAAAGTAGGTTTGTGCCA,7.18,5.78,4.55,4.82,1.64,6.41,8.19,6.7,8.63,8.75,8.96,4.01,3.69,5.67,5.46,2.97,5.43,2.61,5.31
ACTAGGAGGACAAAGGTCAGAGCTACGCCAGTGA,4.32,4.18,1.5,3.58,0.612,5.33,8.36,7.87,8.99,2.03,4.63,0.268,-0.394,4.52,3.9,0.46,5.08,2.86,4.54
